Activity calls are given as the source filed them. Rule for the calls: active = hit-call score of the fitted dose curve at least 0.9, where 1 is the maximum; inactive = score below 0.9.
assay: APR_HepG2_StressKinase_72hr: Apredica 72-hour HepG2 Assay for Stress Kinase (AID 2282921); conditions: HepG2 stress kinase (phospho-c-Jun) imaging, actives raise or lower the signal
How it was run: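 Phospho-c-Jun immunofluorescence measured by high-content imaging at 20x, six fields per well; bidirectional curve fitting against DMSO as baseline. Dosing: 0.39–200 uM, 72 h, 0.5% DMSO final.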

SMILES | outcome | AC50
CCn1nc(C)c2c1C(=O)NCC(c1ccc(O)cc1)=N2 | inactive | 
NC(=O)NN=Cc1ccc([N+](=O)[O-])o1 | inactive | 
Cn1c(=O)c2[nH]cnc2n(C)c1=O | inactive | 
c1ccc2cc3ccccc3cc2c1 | inactive | 
c1ccc2ncccc2c1 | inactive | 
CCCCOC(=O)c1ccccc1 | inactive | 
CCCCCCCCN(C)C | inactive | 
CCCCC(CC)C(=O)OCCOCCOCCOC(=O)C(CC)CCCC (stereo unspecified) | inactive | 
C[C@]12C=CC(=O)C=C1CC[C@H]1[C@@H]3C[C@@H](O)[C@](O)(C(=O)CO)[C@@]3(C)C[C@H](O)[C@@]12F | inactive | 
O=C(O)c1cccc(C[C@@H]2COc3ccc(OCc4nc5cc(F)ccc5s4)cc3[C@@H]2O)c1 |  | 66.3 µM (active)
OC(Cn1cncn1)(Cn1cncn1)c1ccc(F)cc1F | inactive | 
OCCOCCOCCO | inactive | 
CCCCN1C(=O)[C@@H]([C@H](O)C2CCCCC2)NC(=O)C12CCN(Cc1ccc(Oc3ccc(C(=O)O)cc3)cc1)CC2 |  | 39.9 µM (active)

assay: APR_HepG2_StressKinase_24hr: Apredica 24-hour HepG2 Assay for Stress Kinase (AID 2282922); conditions: HepG2 stress kinase (phospho-c-Jun) imaging, actives raise or lower the signal
How it was run: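 After 24 hr compound treatment (up to 200 uM, final DMSO 0.5% v/v), HepG2 cells are fixed and multiplex-labeled; phospho-c-Jun intensity is captured by high-content fluorescence imaging and analyzed relative to DMSO.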

SMILES | outcome | AC50
CCn1nc(C)c2c1C(=O)NCC(c1ccc(O)cc1)=N2 | inactive | 
NC(=O)NN=Cc1ccc([N+](=O)[O-])o1 | inactive | 
Cn1c(=O)c2[nH]cnc2n(C)c1=O | inactive | 
c1ccc2cc3ccccc3cc2c1 | inactive | 
c1ccc2ncccc2c1 | inactive | 
CCCCOC(=O)c1ccccc1 | inactive | 
CCCCCCCCN(C)C | inactive | 
CCCCC(CC)C(=O)OCCOCCOCCOC(=O)C(CC)CCCC (stereo unspecified) | inactive | 
C[C@]12C=CC(=O)C=C1CC[C@H]1[C@@H]3C[C@@H](O)[C@](O)(C(=O)CO)[C@@]3(C)C[C@H](O)[C@@]12F | inactive | 
O=C(O)c1cccc(C[C@@H]2COc3ccc(OCc4nc5cc(F)ccc5s4)cc3[C@@H]2O)c1 |  | 110 µM (active)
OC(Cn1cncn1)(Cn1cncn1)c1ccc(F)cc1F | inactive | 
OCCOCCOCCO | inactive | 
CCCCN1C(=O)[C@@H]([C@H](O)C2CCCCC2)NC(=O)C12CCN(Cc1ccc(Oc3ccc(C(=O)O)cc3)cc1)CC2 | inactive | 

assay: APR_HepG2_p53Act_72hr: Apredica 72-hour HepG2 Assay for p53 Activation (AID 2282923); conditions: high-content imaging, actives raise or lower the signal;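 note: average cellular p53 protein immunofluorescence intensity in HepG2 cells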
How it was run: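 Readout: p53 immunofluorescence quantified by automated high-content imaging at 20x, six fields per well, nuclei located via Hoechst. Dosing ran 72 hr over ten concentrations from 0.39 to 200 uM; bidirectional curve fitting against DMSO baseline.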

SMILES | outcome | AC50
CCn1nc(C)c2c1C(=O)NCC(c1ccc(O)cc1)=N2 | inactive | 
NC(=O)NN=Cc1ccc([N+](=O)[O-])o1 |  | 67.3 µM (active)
Cn1c(=O)c2[nH]cnc2n(C)c1=O | inactive | 
c1ccc2cc3ccccc3cc2c1 | inactive | 
c1ccc2ncccc2c1 | inactive | 
CCCCOC(=O)c1ccccc1 | inactive | 
CCCCCCCCN(C)C | inactive | 
CCCCC(CC)C(=O)OCCOCCOCCOC(=O)C(CC)CCCC (stereo unspecified) | inactive | 
C[C@]12C=CC(=O)C=C1CC[C@H]1[C@@H]3C[C@@H](O)[C@](O)(C(=O)CO)[C@@]3(C)C[C@H](O)[C@@]12F | inactive | 
O=C(O)c1cccc(C[C@@H]2COc3ccc(OCc4nc5cc(F)ccc5s4)cc3[C@@H]2O)c1 |  | 73.1 µM (active)
OC(Cn1cncn1)(Cn1cncn1)c1ccc(F)cc1F | inactive | 
OCCOCCOCCO | inactive | 
CCCCN1C(=O)[C@@H]([C@H](O)C2CCCCC2)NC(=O)C12CCN(Cc1ccc(Oc3ccc(C(=O)O)cc3)cc1)CC2 |  | 38.7 µM (active)

assay: APR_HepG2_MitoMass_72hr: Apredica 72-hour HepG2 Assay for Mitochondrial Mass (AID 2282924); conditions: high-content imaging, actives raise or lower the signal;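 note: MitoTracker Red CMXRos stain intensity per cell imaged as mitochondrial mass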
How it was run: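 Steps: treat HepG2 72 hr (0.39–200 uM, duplicate wells); load MitoTracker Red CMXRos, 250 nM, 30 min; fix with 3.7% formaldehyde, permeabilise with 0.5% Triton X-100; capture images, nuclei via Hoechst 33342; fit bidirectionally against DMSO.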

SMILES | outcome | AC50
CCn1nc(C)c2c1C(=O)NCC(c1ccc(O)cc1)=N2 | inactive | 
NC(=O)NN=Cc1ccc([N+](=O)[O-])o1 | inactive | 
Cn1c(=O)c2[nH]cnc2n(C)c1=O | inactive | 
c1ccc2ncccc2c1 | inactive | 
CCCCOC(=O)c1ccccc1 | inactive | 
CCCCCCCCN(C)C | inactive | 
CCCCC(CC)C(=O)OCCOCCOCCOC(=O)C(CC)CCCC (stereo unspecified) | inactive | 
C[C@]12C=CC(=O)C=C1CC[C@H]1[C@@H]3C[C@@H](O)[C@](O)(C(=O)CO)[C@@]3(C)C[C@H](O)[C@@]12F | inactive | 
O=C(O)c1cccc(C[C@@H]2COc3ccc(OCc4nc5cc(F)ccc5s4)cc3[C@@H]2O)c1 |  | 178 µM (active)
OC(Cn1cncn1)(Cn1cncn1)c1ccc(F)cc1F | inactive | 
OCCOCCOCCO | inactive | 
CCCCN1C(=O)[C@@H]([C@H](O)C2CCCCC2)NC(=O)C12CCN(Cc1ccc(Oc3ccc(C(=O)O)cc3)cc1)CC2 | inactive | 

Source: PubChem BioAssay (EPA / NIEHS)
